Consider 40 compounds from PubChem BioAssay (NCATS).

Values joined by “and” are separate entries in the source; they are usually repeats but may differ in a detail not shown here. Equal entries are not always repeated. Inconclusive results are not listed. Active and inactive are the calls of the source. The call rests on the fitted dose curve; in most records, active means well fitted inhibition curve with a large enough effect; inconclusive means small, poorly fitted or top-dose-only effect; inactive means no such curve, though single readings can be large or run the other way.

This test can be described thus: Primary qHTS for inhibitors of nuclear receptor binding SET domain protein 2 (NSD2) in an RCH-ACV wild type WT cells (2C) (AID 1645877). Further: nearly all actives have a fitted effect of over 70% in size. The conditions noted are these: RCH-ACV (leukaemia line) NSD2 WT (2C) viability, CellTiter-Glo, 72 h; series mostly up to 44.9 µM. An excerpt:
Assay Provider: Jonathan D. Licht, MD
University of Florida College of Medicine, Gainesville, FL
Mutations in epigenetic regulators are common in relapsed pediatric acute lymphoblastic leukemia (ALL). Here, we uncovered the mechanism underlying the relapse of ALL driven by an activating mutation of the NSD2 histone methyltransferase (p.E1099K). […] Correction of this mutation restored glucocorticoid sensitivity. The transcriptional response to glucocorticoids was blocked in NSD2 mutant cells due to depressed glucocorticoid receptor (GR) levels and the failure of glucocorticoids to autoactivate GR expression. […] Pre-treatment of NSD2 p.E1099K cell lines and PDX samples with PRC2 inhibitors reversed glucocorticoid resistance in vitro and in vivo.
High-throughput drug screening of isogenic RCH-ACV cell lines was performed at the National Center for Advancing Translational Science (NCATS), National Institutes of Health as previously described (1). Briefly, isogenic RCH-ACV NSD2 p.E1099K mutant (9B) and WT cells (2C) were plated at 500 cells/well in a 1536-well plate with a 72-hour incubation with compounds prior to addition of CellTiter-Glo to assess cell viability. NCATS libraries screened include: NPC, MIPE 5.0, Kinase and NPACT. To determine compound activity in the qHTS assay, the concentration-response data for each sample was plotted and modeled by a four-parameter logistic fit yielding IC50 and efficacy (maximal response) values. The area under the curve (AUC) of the dose-response curve ensures both efficacy (magnitude of cell killing) and potency (concentration that elicits cell killing) are accounted for in the analysis of activity.
1. Tobie D Lee, Olivia W Lee, Kyle R Brimacombe, Lu Chen, Rajarshi Guha, Sabrina Lusvarghi, Bethilehem G Tebase, Carleen Klumpp-Thomas, Robert W Robey, Suresh V Ambudkar, Min Shen, Michael M Gottesman, Matthew D Hall. A High-Throughput Screen of a Library of Therapeutics Identifies Cytotoxic Substrates of P-glycoprotein. Mol Pharmacol. 2019, Nov;96(5):629-640.
On to `CCCCC1CCC(c2nc(-c3ccncc3)no2)CC1` (stereo not given), for which the Potency entry was “inactive”.

In the case of `C=C1C(=O)O[C@@H]2C3=C(C)CCC[C@]3(C)CC[C@@]12O`, the Potency is 1.29 µM (active).

With `C=C1C(=O)OC2/C=C(\C)CC/C=C(\C)CC(OC(C)=O)C12` (stereo not given), the Potency is 6.49 µM (active).

On to `C=C1C(=O)O[C@@H]2C[C@H](C)C3=CC(=O)[C@H](O)[C@@]3(C)C[C@H]12`, for which the Potency was 18.3 µM (active).

As to `COC(=O)CC[C@@H](C)C1CCC2C3CCC4C[C@H](OC(C)=O)CCC4(C)C3C[C@H](O)C21C` (stereo not given in full), the Potency result is “inactive”.

Regarding `OC1C=C2C3CN(Cc4cc5c(cc43)OCO5)C2CC1O` (stereo not given), the Potency was 7.28 µM (active).

Take `C=CC(=O)N1CCC[C@@H](n2nc(-c3cccc(C(=O)Nc4ccc(C(C)C)c(C)c4)c3)c3c(N)ncnc32)C1`: the Potency is 9.16 µM (active).

With `CN(C)CCn1cc(-c2ccc(F)cc2)c(-n2cccc2)n1`, the Potency entry was “inactive”.

`C=C[C@]1(C)C[C@H](O)[C@H]2C(=C)C(=O)O[C@@H]2[C@H]1C(=C)CO`: the Potency was 14.5 µM (active).

As for `CN(C)CCN(Cc1ccc(-c2ccc(CNCCc3ccccc3)cc2)cc1)C(=O)CCC1CCCC1`, the Potency is 2.3 µM (active).

For the compound `C1=C/COCc2cc(ccc2OCCN2CCCC2)Nc2nccc(n2)-c2cccc(c2)COC/1`, the Potency was 258 nM (active) and 417 nM (active).

Turning to `COc1cc(C(C)=O)c(OC)c2c1OC(C)(C)C=C2`, the Potency entry is “inactive”.

On to `CC(=O)Nc1nc(C)c(-c2nc(N3CCCC(O)C3)no2)s1` (stereo not given), for which the Potency is 1.15 µM (active).

`COc1cc(-n2cnc3cc(-c4ccc(Cl)cc4)sc3c2=O)ccc1OCCN1CCCC1`: the Potency was 5.78 µM (active).

Consider `Cc1cn2cc(C(=O)N(C)CCO)cc(NC3CCOc4cccc(C)c43)c2n1` (stereo not given), for which the Potency entry was “inactive”.

For the compound `CN1CCC(NC(=O)c2cc(-c3c(O)cc(O)cc3Oc3ccc([N+](=O)[O-])cc3)on2)CC1`, the Potency is 0.23 µM (active).

Consider `CC(=O)OC1[C@H]2[C@@H](C[C@@H](C)[C@@H]3C=CC(=O)[C@@]13C)OC(=O)[C@@H]2C` (stereo not given in full), for which the Potency was 7.28 µM (active).

In the case of `CCn1c(-c2nonc2N)nc2c(C#CCO)ncc(OCCCN)c21`, the Potency is 5.78 µM (active).

On to `Cc1[nH]c(/C=C2\C(=O)Nc3ccc(F)cc32)c(C)c1C(=O)NCCN1CCCC1`, for which the Potency is 11.5 µM (active) and 7.23 µM (active).

In the case of `COc1ccccc1-c1ccc(-c2cn(C(=O)N3CCCCC3Cc3ccccc3)nn2)cc1` (stereo not given), the Potency entry is “inactive”.

For `NCC(CNc1nc(Nc2cccc(NC(=O)N3CCCC3)c2)ncc1I)C(=O)c1cccs1` (stereo not given), the Potency was 2.58 µM (active).

As for `CC(=O)OC1CC(C)C2(CCC3(CC(=O)OC3O)O2)C2(C)CCCC(C)(C)C12` (stereo not given), the Potency entry is “inactive”.

`CCOC(=O)c1ccc(OCCC2CCN(c3ccc(C)nn3)CC2)cc1`: the Potency result was “inactive”.

Regarding `O=C(NCc1nc2ccccc2c(=O)n1-c1ccc(F)cc1)Nc1ccc(Cl)c(C(F)(F)F)c1`, the Potency was 23 µM (active).

In the case of `C[C@@H](NC(=O)C(=O)c1c[nH]c2ccc([N+](=O)[O-])cc12)c1ccccc1`, the Potency entry was “inactive”.

Regarding `C=C[C@](C)(O)CC[C@H]1C(C)=CC(=O)[C@H]2C(C)(C)CCC[C@]12C`, the Potency was 18.3 µM (active).

In the case of `Nc1nc2c(ncn2C2OC3COP(=O)(O)OC3C2O)c(=O)[nH]1` (stereo not given), the Potency result is “inactive”.

For `C=C(C)C(=O)O[C@H]1C[C@@](C)(O)C2(O)CCC(C)(/C=C3/OC(=O)C(COC)=C31)O2` (stereo not given in full), the Potency was 0.713 µM (active).

As for `CCC(=O)N1CCOc2c(cc(-c3ccc(OC)c(OC)c3)cc2OC[C@H]2CCCN(C)C2)C1`, the Potency was 7.28 µM (active).

`C=C1C(=O)O[C@@H]2/C=C(\C)CC/C=C(\C)CC[C@@H]12`: the Potency is 7.28 µM (active).

`COc1ccccc1N1CCN(CC[C@@](C)(C(=O)C2CCCCC2)c2ccccc2)CC1`: the Potency is 18.3 µM (active).

With `CC(C)(C)[C@H](NC(=O)c1ccc(N)c(Cl)c1)C(=O)N1CCC[C@H]1C(=O)N[C@H](C#N)CC(=O)O`, the Potency entry is “inactive”.

With `COc1cc2nc(N3CCN(C(=O)c4ccco4)C4CCCCC43)nc(N)c2cc1OC` (stereo not given), the Potency was 3.65 µM (active).

With `C=C1C(=O)O[C@@H]2C[C@@]3(C)CCCC(=C)[C@]3(O)C[C@H]12`, the Potency is 6.49 µM (active).

On to `O=c1cc(NCCCN[C@@H]2CCOc3c(Br)cc(Br)cc32)[nH]c2ccsc12`, for which the Potency is 20.5 µM (active).

As to `NS(=O)(=O)c1ccc(N2CCN(CC[C@@H]3OCCc4ccccc43)CC2)cc1`, the Potency result is “inactive”.

Take `CCC(C)CNCC(=O)N1CCC2SC=CC2C1COc1cccc(C)c1` (stereo not given): the Potency was 18.3 µM (active).

On to `CC(=O)NC(C(=O)O[C@H]1CCC(C)(C)[C@@H]2CC=C3C(=O)OCC3(O)[C@@]12C)C(C)C` (stereo not given in full), for which the Potency is 12.7 µM (active).

In the case of `CC(C)C[C@H](C(=O)O)c1cc(-c2ccc(C(F)(F)F)cc2)cc(-c2ccc(C(F)(F)F)cc2)c1`, the Potency is 11.5 µM (active).

`O=C1c2ccc(Nc3ccc(F)cc3F)cc2CCc2ccc(OCC(O)CO)cc21` (stereo not given): the Potency is 18.3 µM (active).
